# Test results as given in PubChem BioAssay (NCATS).
# Results filed as inconclusive are left out. A number with no mark means an inactive call. Calls of active or inactive are those of the source. The call rests on the fitted dose curve; in most records, active means well fitted cell-killing curve with a large enough effect; inconclusive means small, poorly fitted or top-dose-only effect; inactive means flat fitted curve, though single readings scatter.
# Experiment: Cell Viability - LYMP2-013 (AID 970); further: nearly all actives have a fitted effect of over 55% in size;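 on activity change, negative = cytotoxic: 0% = DMSO only and full inhibition = tetraoctylammonium bromide control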
# Conditions: LYMP2-013 lymphoblastoid cells viability; series mostly up to 92.2 µM; activity change, negative = cytotoxic: at the top concentration
# Description: NIH Chemical Genomics Center [NCGC]
# NIH Molecular Libraries Screening Centers Network [MLSCN]
# National Institutes of Environmental Health Sciences [NIEHS]
# National Toxicology Program [NTP]
# We have developed a 1536-well cell-based assay for quantitative high throughput screening (qHTS) against a number of cell lines to determine in vitro cytotoxicity of small molecules. This particular assay uses a human lymphoblastoid cell line (LYMP2-013) purchased from Coriell Institute for Medical Research.
# NCGC Assay Protocol Summary:
# The CellTiter-Glo luminescent cell viability assay (Promega) is a homogeneous method to measure the number of viable cells in culture. The end point readout of this assay is based on quantitation of intracellular ATP, an indicator of metabolic activity, using the luciferase reaction. Luciferase catalyzes the oxidation of beetle Luciferin to oxyluciferin and light in the presence of ATP. The luminescent signal is proportional to amount of ATP present.
# Using the CellTiter-Glo luminescent cell viability assay, the amount of cellular ATP was measured in the lymphoblastoid cell line with complete culture medium following compound treatment for 24 hours. The assay was performed in opaque white Kalypsys 1536-well plates. In the screen, tetraoctylammonium bromide was used as positive control. Library compounds were measured for their ability to cause acute toxicity in the cell line, as reflected by a decrease in intracellular ATP levels, in a concentration-dependent manner. […] AC50 values were determined from concentration-response data modeled with the standard Hill equation.
# qHTS protocol for CellTiter Glo lymphoblastoid cellular assay
# [Step] [Parameter] [Value] [Description]
# 1. Reagent; 5 uL; 2500 lymphoblastoid cells/well
# 2. Time; 5 hr; 37 C incubation
# 4. Controls; 23 nL; Tetraoctylammonium bromide 6.4pM to 92 uM
# 5. Time; 24 hr; 37 C incubation
# 6. Reagent; 5 uL; CellTiter Glo reagent
# 7. Time; 30 min; Room Temperature
# 8. Detection; Luminescence; Viewlux plate reader
# Keywords: cell viability, cytotoxicity, lymphoblastoid cell line, luminescence, NTPHTS, NTPHTS_NCGC, NIEHS, DSSTox, MLSMR, MLSCN, NIH Roadmap, qHTS, NCGC
# Potency means the concentration at half of the fitted maximal effect.
SMILES,"activity change, negative = cytotoxic [%]",Potency
COc1cc(CNC(=O)CCCC/C=C/C(C)C)ccc1O,-1.34,–
CN(C)CCC(c1ccc(Cl)cc1)c1ccccn1 (configuration not stated),-21.7,–
CC(C)NCC(O)COc1cccc2ccccc12 (configuration not stated),-5.7,–
c1ccc2sc(SSc3nc4ccccc4s3)nc2c1,-19.4,–
COc1cc(/C=C/C(=O)CC(=O)/C=C/c2ccc(O)c(OC)c2)ccc1O,–,50.1 µM (active)
CN(C)c1ccc(C(=C2C=CC(=[N+](C)C)C=C2)c2ccccc2)cc1,–,0.501 µM (active)
CCCOC(=O)c1ccc(O)cc1,–,inactive
O=C(O)c1cc(O)c(O)c(O)c1,1.98,–
NCCO,-8.65,–
Nc1ccc(O)c([N+](=O)[O-])c1,-19,–
O=C(O)/C=C\C(=O)O,-1.23,–
Nc1ccc(O)c(C(=O)O)c1,-3.74,–
CN1CCC[C@H]1c1cccnc1,-5.92,–
Nc1nc2ccc([N+](=O)[O-])cc2s1,-20.7,–
S=c1[nH]c2ccccc2s1,-8.09,–
CC1(C)S[C@@H]2[C@H](NC(=O)[C@H](N)c3ccccc3)C(=O)N2[C@H]1C(=O)O,0.655,–
C#C[C@]1(O)CC[C@H]2[C@@H]3CCc4cc(O)ccc4[C@H]3CC[C@@]21C,-23.5,–
O=c1cc(-c2ccccc2)oc2ccccc12,-14.7,–
N=C1N=C(N)c2cc3ccccc3cc21,–,39.8 µM (active)
CCCCCCCCCCCCCCCCCC(=O)O,-3.3,–
Nc1ccc([N+](=O)[O-])cc1O,2.03,–
CN(C)c1ccc(N=NS(=O)(=O)O)cc1,-8.23,–
